Inconclusive results are not listed. Unmarked numbers belong to inactive results. Calls of active or inactive are those of the source. Calls come from the whole dose curve. Bridge positions count the residues as written; N and C are the ends. Peptide text beside a SMILES is read from it.
experiment: Cytotoxicity counterscreen for inhibitors of SARS-CoV-2 cell entry (AID 1645845); conditions: cell viability (SARS-CoV-2 entry assay cells); series mostly up to 57.1 µM; activity change, negative = cytotoxicity: at the top concentration; note: nearly all actives have a fitted effect of over 50% in size
Source text: Assay Provider: Wei Zheng, Ph.D.
National Center for Advancing Translational Sciences, National Institute of Health, Rockville, MD.
SARS-CoV-2 spike protein, within the viral envelope, mediates viral attachment and infection of host cells. The SARS-CoV-2 spike protein specifically binds to the host receptor ACE2 (Angiotensin-converting enzyme 2). This interaction promotes endocytosis of the viral particle, additional events lead to viral-host cell membrane fusion and release of the viral contents, allowing viral replication.
While SARS-CoV-2 requires BSL-3 facilities for live virus work, pseudo-typed partices (PP) that incorporate SARS-CoV-2 spike proteins without replication elements could facilitate studies on viral entry mechanisms in a BSL-2 setting. This PP cell entry assay could also enable screening of small molecule compound libraries in BSL-2 setting to identify inhibitors of SARS-CoV-2 cell entry. To eliminate false positive compounds, ATP content cytotoxicity assay was screened in the same cell line.
SEQUENCE No. (e.g., 1, 2, 3, etc.); […] (e.g., Cells, Incubation, Reagent, etc.); VALUE and DESCRIPTION.
1. Cells. Seed 1500 HEK293-ACE2 cells (Expi293F with stable expression of human ACE2) in 2 uL/well media (DMEM, 10% FBS, 1x L-glutamine, 1x Pen/Strep, 1 ug/ml puromycin) in white 1536-well assay plates (Greiner #782073).
2. Incubation. Incubate at 37 C with 5% CO2 overnight (~16 h).
3. Compounds. Dispense 23 nL/well compounds in DMSO via pin transfer.
4. Incubation. Incubate for 1 h at 37C 5% CO2.
5. Reagent. Dispense 2 uL/well of media (DMEM, 10% FBS, 1x L-glutamine, 1x Pen/Strep, 1 ug/ml puromycin).
6. Incubation. Incubate at for 48h at 37C 5% CO2
7. Reagent. Dispense 4 uL/well of ATPLite 1step luminescence assay reagent (PerkinElmer #6016739).
8. Incubation. Incubate for 15 min at room temperature.
9. Detection. Read luminescence signal (Viewlux plate reader, PerkinElmer). Data was normalized with wells containing cells as 100%, and wells without cells (media only control) as 0%.
% is set by controls: 0 for no effect and ±100 for the full control effect; potency is the fitted concentration of half-maximal effect.

SMILES | outcome | activity change, negative = cytotoxicity | Potency
CC(C)(S)[C@H](N)C(=O)O | inactive [at 5.25 µM] | – | –
Cc1ccc(-c2ccc3ncc4c(c3n2)n(C2CCN(C(=O)[C@H](C)O)CC2)c(=O)n4C)cn1 | – | -71.1% | –
c1ccc(-c2ccc(CNc3nc(-c4ccccn4)nnc3-c3ccccc3)cc2)cc1 | – | – | 14.1 µM (active)
Cn1cncc1C(N)(c1ccc(Cl)cc1)c1ccc2c(c1)c(-c1cccc(Cl)c1)cc(=O)n2C (stereo not given) | – | – | 8.91 µM (active)
Cn1cc(-c2ccc(F)c(C(F)(F)F)c2)nc1C1CCN(c2ncnc3[nH]ncc23)CC1 | – | -9.37% | –
CNC[C@@H]1CC[C@@H](N)[C@@H](O[C@H]2[C@H](O)[C@@H](O[C@H]3OC[C@](C)(O)[C@H](NC)[C@H]3O)[C@H](N)C[C@@H]2N)O1 | inactive | – | –
COc1ccc(CC(C)(C)NC[C@H](O)c2cc(O)cc3c2OCC(=O)N3)cc1 | inactive | – | –
NCCCC[C@H](NC(=O)[C@@H]1CCCN1C(=O)[C@@H]1CSSC[C@H](N)C(=O)N[C@@H](Cc2ccccc2)C(=O)N[C@@H](Cc2ccccc2)C(=O)N[C@@H](CCC(N)=O)C(=O)N[C@@H](CC(N)=O)C(=O)N1)C(=O)NCC(N)=O | – | 1.6% | –
C[C@]1(C(=O)N(CCCC(=O)O)Cc2cccc(Cl)c2)CCN1C(=O)c1csc2ccccc12 | – | -2.68% | –
Cc1noc(-c2ccc(-c3ccc(C4(C(=O)O)CC4)cc3)cc2)c1NC(=O)O[C@H](C)c1ccccc1 | – | -25.4% | –
O=C(NC[C@H](O)CN1CCc2ccccc2C1)c1cc(NC2COC2)ncn1 | – | -16.3% | –
COc1ccc([C@@H]2CC(=O)c3c(O)cc(O[C@@H]4O[C@H](CO[C@@H]5O[C@@H](C)[C@H](O)[C@@H](O)[C@H]5O)[C@@H](O)[C@H](O)[C@H]4O)cc3O2)cc1O | – | -3.14% | –
Cc1c[nH]c(/C=C2\C(=O)Nc3ccccc32)c1CCC(=O)O | – | -21.1% | –
[2H]c1nc(C)nc([2H])c1-c1cc(NC[C@@H](C)c2cccc3c(C(=O)NC)ccnc23)ncn1 | inactive | – | –
NS(=O)(=O)Oc1ccc2c3c(c(=O)oc2c1)CCCCC3 | inactive | – | –
CC1(C)SC2C(NC(=O)Cc3ccccc3)C(=O)N2C1C(=O)O (stereo not given) | inactive | – | –
Cn1nnnc1SCC1=C(C(=O)O)N2C(=O)[C@@H](NC(=O)[C@H](OC=O)c3ccccc3)[C@H]2SC1 | inactive | – | –
CC(C)N(CCCNC(=O)Nc1ccc(C(C)(C)C)cc1)C[C@H]1O[C@@H](n2cc(Br)c3c(N)ncnc32)[C@H](O)[C@@H]1O | – | – | 31.6 µM (active)
CNC(=O)[C@H]1O[C@@H](n2cnc3c(NCc4cccc(I)c4)nc(Cl)nc32)[C@H](O)[C@@H]1O | – | -26.1% | –
NCCCC[C@H](NC(=O)[C@@H]1CCCN1C(=O)[C@@H]1CSSC[C@H](NC(=O)CNC(=O)CNC(=O)CN)C(=O)N[C@@H](Cc2ccc(O)cc2)C(=O)N[C@@H](Cc2ccccc2)C(=O)N[C@@H](CCC(N)=O)C(=O)N[C@@H](CC(N)=O)C(=O)N1)C(=O)NCC(N)=O (H-GGGCYFQNCPKG-NH2; disulfide 4-9) | inactive | – | –

SMILES | outcome | activity change, negative = cytotoxicity | Potency
CN(C)CC/C=C1\c2ccccc2CSc2ccccc21 | – | -15.7% | –
COC1=C2C[C@H](C)C[C@H](OC)[C@H](O)[C@@H](C)/C=C(/C)[C@H](OC(N)=O)[C@@H](OC)/C=C\C=C(\C)C(=O)NC(=CC1=O)C2=O | – | -12.2% | –
C=C/C=C/CC1=C(C)[C@H](OC(=O)[C@H]2[C@H](/C=C(\C)C(=O)OC)C2(C)C)CC1=O | – | -7.66% | –
C=CC[N+]1([C@H]2C[C@H]3[C@@H]4CC[C@H]5C[C@H](O)[C@@H](N6CCOCC6)C[C@]5(C)[C@H]4CC[C@]3(C)[C@H]2OC(C)=O)CCCC1 | – | – | inactive
Cc1c(O)c(=O)ccn1C | inactive [at 114 µM] | – | –
CC(C)(O)CC[C@@H](O)[C@](C)(O)[C@H]1CC[C@@]2(O)C3=CC(=O)[C@@H]4C[C@@H](O)[C@@H](O)C[C@]4(C)[C@H]3CC[C@]12C | – | -16.4% | –
NC(=S)NS(=O)(=O)c1ccc(N)cc1 | – | 0.0509% | –
Cn1ncc(Cl)c1-c1cc(C(=O)N[C@H](CN)Cc2cccc(F)c2)sc1Cl | – | -1.09% | –
COC(=O)/C=C/C(=O)N(O)CCCCNCc1ccc(COC(=O)Nc2cccc3ccccc23)cc1 | – | -10.2% | –
OCC=Cc1ccccc1 | inactive | – | –
CCOc1cc(C(C)(C)C)ccc1C1=N[C@@](C)(c2ccc(Cl)cc2)[C@@](C)(c2ccc(Cl)cc2)N1C(=O)N1CCN(CC(=O)N2CCOCC2)CC1 | inactive [at 37.9 µM] | – | –
CC[C@H]1OC(=O)C[C@@H](O)[C@H](C)[C@@H](OC2OC(C)C(O)C(N(C)C)C2O)[C@@H](CCN2CCCCC2)C[C@@H](C)C(=O)/C=C/C(C)=C/[C@@H]1CN1CCCCC1 (stereo not given in full) | inactive | – | –
NC(N)=NCC1COC2(CCCCC2)O1 (stereo not given) | inactive | – | –
CN[C@@H](C)C(=O)N[C@@H]1C(=O)N(Cc2c(C)ccc3ccccc23)c2ccc(C#N)cc2N(C(C)=O)[C@H]1C | – | -7.91% | –
NC(Cc1cc(I)c(Oc2cc(I)c(O)c(I)c2)c(I)c1)C(=O)O (stereo not given) | inactive [at 27.1 µM] | – | –
Cc1nc(NS(=O)(=O)c2ccc(N)cc2)nc(C)c1Br | inactive | – | –
CC(C)[C@]12O[C@H]1[C@@H]1O[C@@]13[C@@]1(C)CCC4=C(COC4=O)[C@@H]1C[C@@H]1O[C@@]13C2=O | – | -35% | –
O=C(O)c1ccc(CCCc2ccc(OCCc3ccc(F)cc3)cc2)o1 | – | -0.717% | –
N#Cc1ccc(C2CCCc3cncn32)cc1 (stereo not given) | inactive [at 27.1 µM] | – | –
Cc1onc(-c2ccc(F)cc2)c1COc1ccc(C(=O)N2CCS(=O)(=O)CC2)cn1 | – | -5.28% | –

Source: PubChem BioAssay (NCATS)
